PubChem BioAssay (NCATS)
Inconclusive results are not listed. Values without a mark were called inactive. Activity calls are given as the source filed them. Calls come from the whole dose curve; as a rule, active = well fitted inhibition curve with a large enough effect; inconclusive = small, poorly fitted or top-dose-only effect; inactive = flat fitted curve, though single readings scatter. Peptide text beside a SMILES is read from it.

These compounds were tested against Ubiquitin carboxyl-terminal hydrolase 1 (Homo sapiens) (UniProt O94782) (assay: Inhibitors of USP1/UAF1: Pilot qHTS (AID 504865; note: nearly all actives have a fitted effect of over 35% in size;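 for activity change, negative = inhibition: rhodamine fluorescence freed from ubiquitin-rhodamine substrate followed over time; top concentration of the series differs between compounds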)). Settings: purified USP1/UAF1, Ub-rhodamine cleavage fluorescence; series mostly up to 114 µM; activity change, negative = inhibition: at the top concentration.
Ubiquitin carboxyl-terminal hydrolase 1 (Homo sapiens), sequence (O94782 whole entry, looked up): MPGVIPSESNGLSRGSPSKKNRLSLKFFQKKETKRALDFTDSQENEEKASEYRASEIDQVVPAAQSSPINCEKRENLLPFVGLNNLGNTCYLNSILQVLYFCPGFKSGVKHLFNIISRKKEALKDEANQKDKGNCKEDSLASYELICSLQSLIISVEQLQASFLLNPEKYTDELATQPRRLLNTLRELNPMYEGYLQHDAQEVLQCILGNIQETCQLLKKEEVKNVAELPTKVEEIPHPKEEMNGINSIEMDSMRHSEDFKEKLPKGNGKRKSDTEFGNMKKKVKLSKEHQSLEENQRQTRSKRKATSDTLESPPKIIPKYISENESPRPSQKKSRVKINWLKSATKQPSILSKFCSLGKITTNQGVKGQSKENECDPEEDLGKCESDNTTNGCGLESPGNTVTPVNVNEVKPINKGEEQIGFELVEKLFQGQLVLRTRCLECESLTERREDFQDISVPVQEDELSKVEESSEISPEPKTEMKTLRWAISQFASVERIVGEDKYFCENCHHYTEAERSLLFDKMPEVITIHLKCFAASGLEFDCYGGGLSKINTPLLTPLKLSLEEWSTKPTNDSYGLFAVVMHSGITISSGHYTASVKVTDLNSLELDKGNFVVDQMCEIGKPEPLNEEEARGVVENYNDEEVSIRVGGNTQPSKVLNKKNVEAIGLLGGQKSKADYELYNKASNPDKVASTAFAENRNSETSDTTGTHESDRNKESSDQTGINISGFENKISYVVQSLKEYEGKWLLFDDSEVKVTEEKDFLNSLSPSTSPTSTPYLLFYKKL
In short: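 Kinetic fluorescence assay: 1nM USP1/UAF1, 15 min compound preincubation, then 150nM Ub-Rho; 480/540 nm.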
% is set by controls: 0 for no effect and ±100 for the full control effect; potency is the fitted concentration of half-maximal effect.

SMILES | Potency | activity change, negative = inhibition
CCCCCCCC/C=C\CCCCCCCC(=O)O | 35.5 µM (active) | 
CC1(C)C(C=C(Cl)Cl)C1C(=O)OCc1cccc(Oc2ccccc2)c1 (stereo not given) |  | -8.79%
Cc1ccccc1OCC(O)CNCCOc1ccc(C(N)=O)cc1 (stereo not given) |  | -11.6%
O=C(O)CN(CCN(CC(=O)O)CC(=O)O)CC(=O)O | inactive | 
Cc1cc(/C=C/c2ccc3cc(N(C)C)ccc3[n+]2C)c(C)n1-c1ccccc1 | 44.7 µM (active) | 
Cc1cn([C@H]2C[C@H](O)[C@@H](CO)O2)c(=O)[nH]c1=O | inactive | 
COC(C(=O)C(O)C(C)O)C1Cc2cc3cc(OC4CC(OC5CC(O)C(O)C(C)O5)C(O)C(C)O4)c(C)c(O)c3c(O)c2C(=O)C1OC1CC(OC2CC(OC3CC(C)(O)C(O)C(C)O3)C(O)C(C)O2)C(O)C(C)O1 (stereo not given) |  | 7.48%
CCN(CC)Cc1cc(Nc2ccnc3cc(Cl)ccc23)ccc1O |  | -12% [at 54.9 µM]
C[C@]12CCC(=O)C=C1CC[C@@H]1[C@@H]2[C@@H](O)C[C@@]2(C)[C@H]1CC[C@]2(O)C(=O)COP(=O)(O)O |  | -4.28%
CC(NNC(=O)c1ccccc1)c1ccccc1 (stereo not given) |  | -9.41%
Cc1c(C)c2c(c(C)c1O)CC[C@@](C)(CCC[C@H](C)CCC[C@H](C)CCCC(C)C)O2 |  | -7.6%
CCCCCCCC(=O)O |  | -0.509%
CC1(C)S[C@@H]2[C@H](NC(=O)Cc3ccccc3)C(=O)N2[C@H]1C(=O)O |  | 2.16% [at 54.9 µM]
C#CCOc1ccc2c(C)cc(=O)oc2c1 |  | -8.28%
C[C@@H]1CCC2[C@@H](C)[C@@H](O)O[C@@H]3O[C@@]4(C)CC[C@@H]1[C@@]23OO4 (stereo not given in full) |  | -6.95%
CCCCCCCCCCCCCC[n+]1ccc(C)cc1 | 56.2 µM (active) | 
CCCCC(C)(O)C/C=C/[C@H]1[C@H](O)CC(=O)[C@@H]1CCCCCCC(=O)OC (stereo not given in full) |  | 3.34%
OCc1ccccc1O[C@@H]1O[C@H](CO)[C@@H](O)[C@H](O)[C@H]1O |  | -3.98%
CC(O)CO (stereo not given) |  | -0.733%
CCCC(=O)Nc1ncnc2c1ncn2[C@@H]1O[C@@H]2COP(=O)(O)O[C@H]2[C@H]1OC(=O)CCC |  | -6.16%
CC(=O)N[C@@H](CC(=O)O)C(=O)N[C@@H](CCC(=O)O)C(=O)O (Ac-Asp-Glu-OH) | inactive | 
CC1=CCC(C(C)(C)O)CC1 (stereo not given) |  | 1.36%
NC1C2CN(c3nc4c(cc3F)c(=O)c(C(=O)O)cn4-c3ccc(F)cc3F)CC12 (stereo not given) |  | -5.22%
CO[C@H](C(=O)[C@@H](O)[C@@H](C)O)C1Cc2cc3cc(O[C@H]4C[C@@H](O[C@H]5C[C@@H](O)[C@H](O)[C@@H](C)O5)[C@@H](O)[C@@H](C)O4)c(C)c(O)c3c(O)c2C(=O)[C@H]1O[C@H]1C[C@@H](O[C@H]2C[C@@H](O[C@H]3C[C@](C)(O)[C@H](O)[C@@H](C)O3)[C@H](O)[C@@H](C)O2)[C@H](O)[C@@H](C)O1 (stereo not given in full) |  | 2.01%
O=C(O)CC/C=C\CC[C@H]1[C@@H](N2CCCCC2)[C@@H](O)C[C@@H]1OCc1ccc(-c2ccccc2)cc1 |  | -7.69%
Nc1ncnc2c1ncn2[C@@H]1O[C@H](COP(=O)(O)OP(=O)(O)OP(=O)(O)O)[C@@H](O)[C@H]1O |  | 3.11%
IC(I)I |  | -3.81%
CC(=O)Oc1c(C)cc(OCC(O)CNC(C)C)c(C)c1C (stereo not given) |  | -6.22%
O=C(O)c1cc(O)c2c(c1)[O][Bi][O]2 |  | -3.77%
Clc1cc(Cl)c(OCC#CI)cc1Cl |  | -5.4%
